Rows were chosen to be rich in hits. Some 0.47% of all compounds tested hit in one or more screens of this group.
FadD28 binding: blocks FadD28 binding to the bisubstrate probe; 360,000 compounds, 0.22% hits; inhibition, % at 12.5 µM; fluorescence polarization; in the data active = inhibition above about 8.5%, passing the limit was not always enough
Y pestis TopoI: inhibitors of Yersinia pestis topoisomerase I; Y. pestis Topo-I cleavage product accumulation, plate reader; activity, % at 10 µM; 360,000 compounds, 0.064% hits; AID 504884; in the data active = activity above about 50%, passing the limit was not always enough
BioA inh: BioA (M. tuberculosis) enzyme inhibition. purified M. tuberculosis BioA enzyme, plate reader. 360,000 compounds, 0.096% hits. inhibition, % at 9.99 µM. AID 602481; in the data active = inhibition above about 40%
TcdB GH inh: TcdB glycohydrolase inhibition | inhibition, % at 9.99 µM | TcdB glycohydrolase enzymatic assay, plate reader | P18177 | AID 652162 | 350,000 compounds, 0.24% hits; in the data active = inhibition above about 10%
An asterisk follows results filed as active; / = no result given; ! = a repeat was not active.

SMILES	FadD28 binding	Y pestis TopoI	BioA inh	TcdB GH inh
O=C(NC1CCCCC1)c1sc(=S)n2c1[nH]c(=O)c1ccccc12	2	0	3	/
O=C(NCCc1ccc(Cl)cc1)c1ccc2c(=O)[nH]c3c(C(=O)NCC4CCCO4)sc(=S)n3c2c1 (configuration not stated)	/	/	/	1
COc1cc(C=NNC(=O)c2ccccc2-n2cccc2)ccc1O	-3	-7	-1	13*
COc1cc(/C=N/NC(=O)c2cccc([N+](=O)[O-])c2)ccc1O	0	-1	/	12*
COc1cc(/C=N/NC(=O)Cn2nnc3ccccc32)ccc1O	-2	-6	/	12*
COc1ccc(/C=N/NC(=O)c2cccc([N+](=O)[O-])c2)cc1O	2	-5	/	1
COc1cc(/C=C2/C(=O)NN(c3cccc(Cl)c3)C2=O)cc(OC)c1O	11*	-5	2	-4
CCc1ccc2oc(-c3cc(N)ccc3O)nc2c1	1	-15	0	/
C=CCN1C2=NCCCN2c2ccccc21	-1	0	-3	0
COc1ccc(-c2ccc3c(c2)[C@@H]2[C@@H](CCN2C(=O)CN2CCOCC2)[C@H](CO)N3)cc1	/	/	1	12*
COCCn1nc2cc(C(=O)NCc3cc(C(F)(F)F)cc(C(F)(F)F)c3)ccc2c1OC	-1	6	-1	0
Nc1nc(Nc2ccc(Cl)cc2)n[nH]1	-3	0	-1	/
CCCCNC(=O)c1sc(=S)n2c1[nH]c(=O)c1ccccc12	24*	-11	3	/
O=C(NCC1CCCO1)c1sc(=S)n2c1[nH]c(=O)c1ccc(C(=O)N3CCCCC3)cc12 (configuration not stated)	10.0*	18	2	/
CCc1ccc2oc(-c3cc(N)ccc3Cl)nc2c1	-3	2	1	14*
COc1cccc(-c2ccc3c(c2)[C@@H]2[C@@H](CCN2C(=O)CN2CCOCC2)[C@@H](CO)N3)c1	/	/	/	1
COc1cc(/C=N/NC(=O)C2(O)c3ccccc3-c3ccccc32)ccc1O	-2	-5	0	10*
CCOc1cc(/C=N/n2cnnc2)ccc1O	-2	4	-1	17*
CCOc1ccc(CCNC(=O)c2ccc3c(=O)[nH]c4c(C(=O)NC(C)C)sc(=S)n4c3c2)cc1	21*	3	-3	0
COc1cccc(CC(=O)OC(C)C(=O)Nc2ccc(N3CCOCC3)cc2)c1 (configuration not stated)	0	-6	0	-2
COc1ccc(C=NNC(=O)c2cc(C)oc2C)cc1O	-3	1	0	10*
COc1ccc(NC(=O)N2CCN(S(C)(=O)=O)CC2)cc1	-3	1	/	0
CC(=O)N1CC[C@@H]2[C@@H](CO)Nc3ccc(-c4ccccc4)cc3[C@@H]21	/	/	13	11*
CC(/C=N/NC(=O)CSc1ccccn1)=C\c1ccc(C(C)C)cc1	-2	45	/	1
CN(C)CCNC(=O)c1c(NC(=O)c2ccccc2)sc2c1CCCC2	-5	-8	1	3
SMILES	FadD28 binding	Y pestis TopoI	BioA inh	TcdB GH inh
C=CCn1c(=O)n2ncnc2c2c3c(sc21)CCCC3	-1	2	/	1
C[C@H](CO)N1C[C@H](C)[C@@H](CN(C)C(=O)Nc2ccc(C(F)(F)F)cc2)Oc2c(NS(=O)(=O)c3ccccc3)cccc2C1=O	2	4	1	10*!
COc1ccc(/C=N\NC(=O)C2COc3ccccc3O2)cc1O (configuration not stated)	-2	0	/	5
COc1cc(/C=N/NC(=O)C2COc3ccccc3O2)ccc1O (configuration not stated)	-5	2	/	14*
CCC(C(=O)c1ccccc1)P(=O)(NN)c1ccccc1 (configuration not stated)	-2	-6	-1	1
CC(=O)N1CC[C@@H]2[C@H](CO)Nc3ccc(-c4ccc(F)cc4)cc3[C@@H]21	/	/	4	0
CC(=O)c1ccc(N2CCN(C(=O)c3ccc4c(=O)[nH]c5c(C(=O)NC6CCCC6)sc(=S)n5c4c3)CC2)cc1	/	/	/	1
C[C@H](CO)N1C[C@H](C)[C@H](CN(C)Cc2cccnc2)Oc2ncc(C#Cc3ccccn3)cc2C1=O	/	/	2	1
Cc1ccc(C(=O)/C=C/c2ccccc2[N+](=O)[O-])cc1	-3	7	/	1
CC(OC(=O)[C@@H](NC(=O)OCc1ccccc1)C(C)C)C(=O)Nc1ccc(N2CCOCC2)cc1 (some centres not stated)	1	-3	-2	11*
COCC(=O)N1C[C@H](C)[C@H](OC)CN(C)C(=O)c2cc(NC(=O)Nc3ccccc3)ccc2OC[C@@H]1C	/	/	0	0
Cc1ccccc1N1CCN(C2CCCN(C(=O)CCN3CCCCO3)C2)CC1 (configuration not stated)	0	14	0	1
O=C(C[C@H]1C[C@@H]2c3cc(NC(=O)NC4CCCCC4)ccc3O[C@@H]2[C@H](CO)O1)NCc1ccncc1	/	/	-4	-2
Cc1noc(C)c1NC(=O)N(C)C[C@@H]1Oc2ccc(NC(=O)C3CCCCC3)cc2C(=O)N([C@@H](C)CO)C[C@H]1C	-1	-6	9	13*!
O=C(O)c1nn(CCOc2cccc(Br)c2)c(=O)c2ccccc12	-1	52*	1	-4
CC(=C/c1ccc(C(C)C)cc1)/C=N/NC(=O)CSc1ccccn1	0	61*	/	0
COc1cc(/C=C2/C(=O)NN(c3ccc(C)c(Cl)c3)C2=O)cc([N+](=O)[O-])c1O	30*	-11	1	-1
C[C@H](O)C#Cc1cnc2c(c1)C(=O)N([C@H](C)CO)C[C@@H](C)[C@H](CN(C)C(=O)CN(C)C)O2	/	/	-1	2
Nc1nc(Nc2ccccc2)n[nH]1	-2	1	-1	13*
COc1cc(/C=N/NC(=O)CSc2ccccn2)ccc1O	0	0	/	11*
O=C(/C=C/c1ccncc1)c1ccc2c(c1)OCCO2	-2	7	/	3
O=c1n(Cc2ccc(Cl)cc2)c2sc3c(c2c2ncnn12)CCCC3	1	57*	13	/
COc1ccc(-c2ccc3c(c2)[C@H]2[C@H](CCN2C(=O)CN2CCOCC2)[C@H](CO)N3)cc1	/	/	0	-3
COc1ccc(-c2ccc3c(c2)[C@H]2[C@H](CCN2C(=O)CN2CCOCC2)[C@@H](CO)N3)cc1	/	/	-1	15*
O=C(NCCc1ccccc1)c1ccc2c(=O)[nH]c3c(C(=O)NCC4CCCO4)sc(=S)n3c2c1 (configuration not stated)	61*	1	5	2
SMILES	FadD28 binding	Y pestis TopoI	BioA inh	TcdB GH inh
O=c1c(Cc2ccc(Cl)cc2Cl)c(O)ccn1CC(F)(F)F	0	-3	-2	1
CC(C)c1ccc(N(CC(=O)NCc2ccc(F)cc2)C(=O)c2snc(C(N)=O)c2N)cc1	1	67*	-2	1
C[C@H](CO)N1C[C@H](C)[C@@H](CN(C)C(=O)Nc2ccc(C(F)(F)F)cc2)Oc2c(cccc2N(C)C)C1=O	5	21	2	14*
CCOC(=O)c1sc(NC(=O)Nc2ccc(Cl)cc2)cc1C	25*	-3	-1	/
O=C(COc1ccccc1Cc1ccccc1)Nc1cccnc1	-5	17	4	1
COc1cc(/C=N/Nc2nc3ccccc3[nH]2)ccc1O	2	-17	2	20*

Compound activity (PubChem)
